Results on 40 molecules are retold here after PubChem BioAssay (NCATS).

Inconclusive results are not listed. Calls of active or inactive are those of the source. Calls come from the whole dose curve; as a rule, active = well fitted inhibition curve with a large enough effect; inconclusive = small, poorly fitted or top-dose-only effect; inactive = no such curve, though single readings can be large or run the other way.
Potency is the fitted concentration of half-maximal effect.

A short description of the assay: BET inhibitor-based combinations targeting novel dependencies in MECOM-rearranged (r) AML: HNT-34 cell line (AID 2202234).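 For viability (% of control): plate controls were vehicle wells for no effect and cell-free wells for full effect.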 Note: nearly all actives have a fitted effect of over 35% in size. The settings on record: HNT-34 AML viability, CellTiter-Glo luminescence, 48 h; series mostly up to 46 µM; viability (% of control): at the top concentration. The source says: Ecotropic viral insertion site 1 (EVI1) is located on chromosome 3q26.2 as part of the MECOM (MDS and EVI1 complex) locus. Under normal hematopoiesis, EVI1 is a regulator of hematopoietic stem cell maintenance and self-renewal and EVI1 levels decrease as the cells differentiate. In approximately 5-10% of de novo acute myeloid leukemia (AML) EVI1 is aberrantly expressed, including Chromosomal inv(3)(q21;q26.2) or t(3;3)(q21;q26.2) alterations (MECOM-r) that account for about 50% of AML with EVI1 overexpression 31. AMLs with high levels of EVI1 have a poor prognosis and an overall survival time averaging between 10-14 months. EVI1 overexpression confers resistance in leukemia cells, highlighting the need to develop new targeted therapies for EVI1 overexpressing AMLs. Here, we performed an unbiased chemical drug screening by evaluating the single agent activity of a collection of 2,480 oncology-focused, approved and investigational drugs (NCATS Mechanism Interrogation Plates, MIPE v5.0) against a panel of seven AML cell lines. These included four MECOM-r cell-lines (AML-191, AML-194, UCSD-AML1 and HNT-34) and three non-MECOM-r AMLs (MV4-11, OCI-AML3 and SET-2). Exploiting the mechanistic redundancy built in the library, we identified target-level sensitivities in MECOM-r AML cells and relative activity as compared to other AML subtypes.
A collection of 2480 mechanistically annotated dugs (MIPE v5.0) was used to screen four 3q26.2 rearranged AML cell lines and three non-3q26.2 rearranged AML cell lines. This library purposely exploits redundancy by including multiple inhibitors of key onco-targets, while simultaneously encompassing mechanistic diversity, targeting more than 800 distinct mechanisms of action. Briefly, cells were seeded in 5 uL of growth media using a Multidrop Combi dispenser into 1536 well white polystyrene tissue culture treated plates (Corning) at a density of 500cells/well. For each cell-line, for each of the 2480 drugs in MIPE v5.0 library, an 11-point dose curve was generated via a 1536 pin-tool. Plates were incubated for 48 hr at standard incubator conditions, covered by a stainless steel gasketed lid to prevent evaporation. Cell viability was determined by luminescence based, Cell Titer Glo assay (Promega). In detail, 3 uL of Cell Titer Glo were added to each well and plates were incubated at room temperature for 15 min with a stainless-steel lid in place. Luminescence readings were taken using a Viewlux (PerkinElmer) with a 2 s exposure time per plate. Compound dose-response curves were normalized to DMSO and empty well controls on each plate. Quantitative drug activity data from dose-response curves was determined utilizing area Under the Curve (AUC) and Z-transformed AUC (Z-AUC, a mean-centering transformation applied to each individual cell-line screened).
For orientation: ATP-based viability assays read luminescence as a measure of living cells.
On to `Nc1cc(C(Cl)=C(Cl)Cl)c(S(N)(=O)=O)cc1S(N)(=O)=O`, for which the “viability (% of control)” value is 99% (inactive). Still for that read-out and setting: with `CCCCCCCCCCCCc1ccc(S(=O)(=O)Nc2nncs2)cc1` the figure was 99.2% (inactive); with `CCCCS(=N)(=O)CCC(N)C(=O)O` (stereo not given), 96.3% [at 69.1 µM] (inactive); with `CS(=O)(=O)c1ccc(C2=C(c3ccccc3)C(=O)OC2)cc1`, 95.3% (inactive). On to `CC(C)(Sc1ccc(CCN(CCCCC2CCCCC2)C(=O)NC2CCCCC2)cc1)C(=O)O`, for which the “viability (% of control)” value was 93.1% (inactive).

For the molecule `CC/C(=C(\c1ccccc1)c1ccc(OCCN(C)C)cc1)c1ccccc1`, the Potency was 15.2 µM (active). The same measure, in the same setting: with `Nc1ccn([C@@H]2O[C@H](CO)[C@@H](O)C2(F)F)c(=O)n1` the figure was 0.0372 µM (active). Regarding `CCOC(=O)O[C@]1(C(=O)OCCl)CC[C@H]2[C@@H]3CCC4=CC(=O)C=C[C@]4(C)[C@H]3[C@@H](O)C[C@@]21C`, the “viability (% of control)” value was 82.2% (inactive).

For the molecule `Nc1ncnc2c1c(-c1cccc(OCc3ccccc3)c1)cn2C1CC(CN2CCCC2)C1` (stereo not given), the Potency is 18.6 µM (active). `COc1ccc2c(c1)c(CC(=O)O)c(C)n2C(=O)c1ccc(Cl)cc1`: the “viability (% of control)” value was 99.5% (inactive). Take `COc1c(C)cc(NC(=O)c2nn(Cc3ccc(F)cc3)c3c2CN(C(=O)c2ccc[nH]2)C[C@]3(C)C(N)=O)cc1C`: the viability (% of control) is 105% [at 8.46 µM] (inactive). For `CC(C)[C@H](CO)Nc1nc(Nc2cccc(Cl)c2)c2ncn(C(C)C)c2n1`, the Potency was 16.6 µM (active).

For `CCCOc1ccn2c(C(C)=O)cc(-c3ccccc3S(C)(=O)=O)c2c1`, the Potency was 18.6 µM (active). On the same count and under the same terms, with `COC(=O)Nc1nc2ccc(C(=O)c3ccc(F)cc3)cc2[nH]1` the figure was 0.417 µM (active). For the molecule `O=c1c(O)c(-c2ccc(O)cc2O)oc2cc(O)cc(O)c12`, the “viability (% of control)” value is 112% (inactive). As for `O=c1oc2c(O)c(O)cc3c(=O)oc4c(O)c(O)cc1c4c23`, the “viability (% of control)” value is 95.7% [at 15.6 µM] (inactive).

In the case of `Nc1ncnc2c1C(=O)N(c1ccc(C3CCC(CC(=O)O)CC3)cc1)CCO2` (stereo not given), the “viability (% of control)” value is 108% (inactive). For `O=C(NCC1CN(c2ccc(N3CCOCC3=O)cc2)C(=O)O1)c1ccc(Cl)s1` (stereo not given), the Potency is 23.5 µM (active). `CCCCC(F)(F)[C@@]1(O)CC[C@H]2[C@H](CC(=O)[C@@H]2CCCCCCC(=O)O)O1`: the “viability (% of control)” value is 103% (inactive). For the molecule `NS(=O)(=O)c1cc(Cl)c(Cl)c(S(N)(=O)=O)c1`, the “viability (% of control)” value is 97.7% (inactive). On the same count and under the same terms, with `COc1ccc2c(OCc3nnc4ccc(-c5ccccc5)nn34)ccnc2c1` the figure was 103% (inactive).

On to `O=C1c2ccccc2-c2n[nH]c3cccc1c23`, for which the Potency is 13.2 µM (active). On to `Cc1[nH]nc2ccc(-c3cncc(OC[C@@H](N)Cc4ccccc4)c3)cc12`, for which the Potency was 0.662 µM (active).

In the case of `CCC(=O)O[C@]1(C(=O)CCl)[C@@H](C)C[C@H]2[C@@H]3CCC4=CC(=O)C=C[C@]4(C)[C@@]3(F)[C@@H](O)C[C@@]21C`, the Potency is 20.9 µM (active). For `C=C1C[C@@]2(O)O[C@@]3(C[C@H]2C(C)C)[C@@H](C)CC[C@@H]13`, the “viability (% of control)” value is 94.9% (inactive).

For `Cc1cc2nc3c(=O)[nH]c(=O)nc-3n(CC(O)C(O)C(O)CO)c2cc1C` (stereo not given), the “viability (% of control)” value is 95.5% (inactive). Consider `C=C1C(=O)[C@@]23C(CC[C@@H]1[C@H]2O)[C@@]12CO[C@]3(O)[C@@H](O)[C@@H]1C(C)(C)CC[C@@H]2O` (stereo not given in full), for which the Potency is 2.35 µM (active). For the molecule `NC(CO)C(=O)NNCc1ccc(O)c(O)c1O` (stereo not given), the “viability (% of control)” value is 97.3% (inactive). Consider `CC(C)(C)NC(=O)[C@H]1CC[C@H]2[C@@H]3CC[C@H]4NC(=O)C=C[C@]4(C)[C@H]3CC[C@]12C`, for which the “viability (% of control)” value was 88.9% (inactive). For `CC1c2ccccc2CN1NC(=O)c1ccc(Cl)c(S(N)(=O)=O)c1` (stereo not given), the “viability (% of control)” value is 92.3% (inactive). On to `O=C(/C=C/c1ccc(O)cc1)c1ccc(O)cc1O`, for which the Potency is 9.34 µM (active). Regarding `COc1ccc(-n2c(SCCCN3C(=O)c4cccc5cccc(c45)C3=O)nnc2-c2ccncc2)cc1`, the “viability (% of control)” value is 92.7% (inactive).

As for `Cc1cc(C(C)Nc2ccccc2)c2nc(N3CCOCC3)cc(=O)n2c1` (stereo not given), the Potency was 16.6 µM (active).

Take `O=C(O)c1ccccc1C(=O)Nc1ccc(-c2ccccc2)cc1`: the “viability (% of control)” value is 105% (inactive). Still for that read-out and setting: with `Cc1cc(C)cc(NC(=O)Cc2ccc(OC(C)(C)C(=O)O)cc2)c1` the figure was 102% (inactive). As to `CC(C)C(=O)Nc1ccc([N+](=O)[O-])c(C(F)(F)F)c1`, the “viability (% of control)” value was 93% (inactive). Consider `Nc1ccc(S(N)(=O)=O)cc1`, for which the “viability (% of control)” value was 93% (inactive). As for `Cc1ccc(S(=O)(=O)NC(=O)NN2CC3CCCC3C2)cc1` (stereo not given), the “viability (% of control)” value was 106% (inactive). On to `O=C(Nc1ccnc(NC(=O)C2CC2)c1)c1c(Cl)cccc1Cl`, for which the Potency was 4.17 µM (active). Turning to `CC(=O)N(O)CCCCCNC(=O)CCC(=O)N(O)CCCCCNC(=O)CCC(=O)N(O)CCCCCN`, the Potency is 9.34 µM (active).
